From PubChem BioAssay (Tox21)
Inconclusive results are not listed. Calls of active or inactive are those of the source. Unless noted, calls come from the whole dose curve; as a rule, active = well fitted curve in the direction sought with a large enough effect in the repeat runs; inconclusive = weak or mixed curves; inactive = no such curve, though single readings can be large; an effect the other way counts as inactive or inconclusive.

What was measured:
[1] = A CellTox Green Cytotoxicity Assay to monitor cytotoxicity in HepG2 cells - 8 hour (AID 1224890); note: nearly all actives have a fitted effect of over 45% in size
Procedure, shortened: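 Cells and non-lytic dye reagent are dispensed together (600 HepG2 cells/well) and incubated 5 h before DMSO compound transfer. Kinetic fluorescence is then recorded in the same wells during 40 h at 37 C.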

[2] = qHTS assay to identify small molecule antagonists of the estrogen receptor alpha (ER-alpha) signaling pathway using the BG1 cell line in the presence of 0.1 nM 17-beta-estradiol - cell viability counter screen (AID 1259241); note: nearly all actives have a fitted effect of over 40% in size; note: potency is the fitted concentration of half-maximal effect
Procedure, shortened: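 Following 5 days in phenol red-free medium with charcoal-stripped serum, VM7Luc4E2 cells received test compounds alongside 0.1 nM 17beta-estradiol (final) at 37C for 22 hr. Live cells were then quantified via protease-substrate fluorescence.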

[3] = qHTS assay to identify small molecule antagonists of the androgen receptor (AR) signaling pathway using the MDA cell line in the presence of 0.5 nM R1881 - cell viability counter screen (AID 1259242); note: nearly all actives have a fitted effect of over 45% in size; note: potency is the fitted concentration of half-maximal effect
Procedure, shortened: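 Steps: plate MDA-kb2 cells, rest 5 hr at 37C without CO2; pin in compounds in DMSO; add R1881 to 0.5 nM final; incubate 16 hr; add CellTiter-Fluor, 30 min; read fluorescence.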

[4] = qHTS assay to identify small molecule phospholipidosis (PLD) inducers (AID 1259344; active = well fitted curve in the direction sought with a large enough effect; an effect the other way counts as inactive or inconclusive)
Procedure, shortened: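 Accumulated phospholipid, stained red by LipidTOX during 24 h compound treatment of HepG2 cells at 37 C, is quantified from images as pit number and intensity, normalised per cell using Hoechst-stained nuclei.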

[5] = qHTS assay to identify small molecule HDAC inhibitors (AID 1259364);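 note: wild-type HCT-116 cells with endogenous class I/II HDAC activity; top concentration of the series differs between compounds; nearly all actives have a fitted effect of over 45% in size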
Procedure, shortened: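 Cells (HCT-116, wild type) are seeded at 1,500 per well, incubated overnight, treated with compound in DMSO for 2 hr, then developed with HDAC-Glo I/II reagent for 30 min at room temperature.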

[6] = qHTS assay to identify small molecule HDAC inhibitors - cell viability counter screen (AID 1259365); note: nearly all actives have a fitted effect of over 50% in size; note: potency is the fitted concentration of half-maximal effect; for activity change, negative = cytotoxicity: series mostly up to about 92 µM
Procedure, shortened: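 HCT-116 wild-type, overnight attachment; 2hr drug exposure, 37C; CellTiter-Glo luminescent ATP readout after 30min RT.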

[7] = qHTS assay to identify small molecule agonists of the sonic hedgehog signaling (Shh) pathway - cell viability counter screen (AID 1259366); note: nearly all actives have a fitted effect of over 50% in size; note: potency is the fitted concentration of half-maximal effect
Procedure, shortened: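 Compounds in DMSO were pin-transferred onto 3T3 Gli1-Luc cells that had settled 4hr; plates then stood 24hr at 37C and 5% CO2. One hour before the end, CellTiter-Fluor was added and fluorescence recorded.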

[8] = qHTS assay to identify small molecule antagonists of the sonic hedgehog signaling (Shh) pathway - cell viability counter screen (AID 1259367); note: nearly all actives have a fitted effect of over 55% in size; note: potency is the fitted concentration of half-maximal effect
Procedure, shortened: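 CellTiter-Fluor signal in conditioned medium-stimulated 3T3 Gli1-Luc cells, 23 hr compound exposure, 37C.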
% is set by controls: 0 for no effect and ±100 for the full control effect.

O=C(OCCOCCO)c1ccccc1Nc1cccc(C(F)(F)F)c1
inactive: Potency [1] | Potency [2] | Potency [3] | outcome [4] | Potency [5] | Potency [6] | Potency [7] | Potency [8]

O=S(=O)(c1ccccc1)c1ccc(Cl)cc1
inactive: Potency [1] | Potency [2] | Potency [3] | Potency [5] | Potency [6] | Potency [7] | Potency [8]

[O]=[Bi]
inactive: cytotoxicity increase [1] 2.13% [at 6.97 µM] | activity change, negative = cytotoxicity [2] -2.05% [at 8.39 µM] | viability change, negative = cytotoxic [3] 1.95% [at 8.39 µM] | activity change, negative = inhibition [5] 9.82% [at 8.39 µM] | activity change, negative = cytotoxicity [6] -2.43% [at 8.39 µM] | viability change, negative = cytotoxic [7] 11.3% [at 8.39 µM] | viability change, negative = cytotoxic [8] -5.4% [at 8.39 µM]

CCCCCCOC(=O)C(C)C
inactive: Potency [1] | Potency [2] | Potency [3] | Potency [5] | Potency [6] | Potency [7] | Potency [8]

N#C/C(=C1/SC[C@@H](c2ccc(Cl)cc2Cl)S1)n1ccnc1
inactive: Potency [1] | Potency [2] | Potency [3] | outcome [4] | Potency [5] | Potency [6] | Potency [7] | Potency [8]

C[N+]1(C)CCC(=C(c2ccccc2)c2ccccc2)CC1
inactive: Potency [1] | Potency [2] | Potency [3] | outcome [4] | Potency [5] | Potency [6] | Potency [7] | Potency [8]

CC1(C)C(=O)N(Br)C(=O)N1Cl
inactive: Potency [1] | Potency [2] | Potency [3] | Potency [5] | Potency [6] | Potency [7] | Potency [8]

CCCCCCCC/C=C\CCCCCCCC(=O)OC
inactive: Potency [1] | Potency [2] | Potency [3] | Potency [5] | Potency [6] | Potency [7] | Potency [8]

CC[C@H](NC(=O)c1cc(F)ccc1NS(=O)(=O)c1cccc2cccnc12)c1ccccc1
inactive: Potency [1] | Potency [2] | Potency [3] | Potency [5] | Potency [6] | Potency [7] | Potency [8]

Nc1ccc(C(=O)OCCCOC(=O)c2ccc(N)cc2)cc1
inactive: Potency [1] | Potency [2] | Potency [3] | Potency [5] | Potency [6] | Potency [7] | Potency [8]

COc1ccccc1N=Nc1c(S(=O)(=O)O)cc2cc(S(=O)(=O)O)cc(NC(C)=O)c2c1O
inactive: Potency [1] | Potency [5]
active: Potency [2] 22.9 µM | Potency [3] 25.7 µM | Potency [6] 25.7 µM | Potency [7] 25.7 µM | Potency [8] 25.7 µM

Cc1cnc(C)c(C)n1
inactive: Potency [1] | Potency [2] | Potency [3] | Potency [5] | Potency [6] | Potency [7] | Potency [8]

CCCCC(CC)CNCC(CC)CCCC (configuration not stated)
inactive: Potency [1] | Potency [2] | Potency [3] | Potency [5] | Potency [6] | Potency [7] | Potency [8]

C[C@@H]1C[C@H]2[C@@H]3CCC4=CC(=O)C=C[C@]4(C)[C@@]3(F)[C@@H](O)C[C@]2(C)[C@H]1C(=O)CO
inactive: Potency [1] | Potency [2] | Potency [3] | Potency [5] | Potency [6] | Potency [7] | Potency [8]

C=CC(C)(C)CC(=O)OC
inactive: Potency [1] | Potency [2] | Potency [3] | Potency [5] | Potency [6] | Potency [7] | Potency [8]

CO[C@H]1O[C@H](CO)[C@@H](O)[C@H](O)[C@H]1O
inactive: Potency [1] | Potency [2] | Potency [3] | Potency [5] | Potency [6] | Potency [7] | Potency [8]

CC1=CC(=O)CC(C)(C)C1(O)/C=C/C(C)=C\C(=O)O (configuration not stated)
inactive: Potency [1] | Potency [2] | Potency [3] | Potency [5] | Potency [6] | Potency [7]

Nc1nccs1
inactive: Potency [1] | Potency [2] | Potency [3] | outcome [4] | Potency [5] | Potency [6] | Potency [7] | Potency [8]

O=C(O)c1snc(Cl)c1Cl
inactive: Potency [1] | Potency [2] | Potency [3] | Potency [5] | Potency [6] | Potency [7] | Potency [8]

N#C/C(=C1\SCC(c2ccccc2Cl)S1)n1ccnc1 (configuration not stated)
inactive: Potency [1] | Potency [2] | Potency [3] | outcome [4] | Potency [5] | Potency [6] | Potency [7] | Potency [8]

Nc1nc(Cl)nc2c1ncn2[C@@H]1O[C@H](CO)[C@@H](O)[C@@H]1F
inactive: Potency [1] | Potency [2] | Potency [3] | outcome [4] | Potency [5] | Potency [6] | Potency [8]

CCCCC/C(=C\c1ccccc1)CO
inactive: Potency [1] | Potency [2] | Potency [3] | Potency [5] | Potency [6] | Potency [7]

CN(C(=O)C(Cl)Cl)c1ccc(OC(=O)c2ccco2)cc1
inactive: Potency [1] | Potency [2] | Potency [3] | outcome [4] | Potency [5] | Potency [6] | Potency [7] | Potency [8]

C[C@]12CCC(=O)C=C1C=C[C@@H]1[C@@H]2CC[C@@]2(C)[C@H]1CC[C@@]21CCC(=O)O1
inactive: Potency [1] | Potency [2] | Potency [3] | Potency [5] | Potency [6] | Potency [7] | Potency [8]

Cc1ccccc1N1C(=O)c2cc(S(N)(=O)=O)c(Cl)cc2NC1C (configuration not stated)
inactive: Potency [1] | Potency [2] | Potency [3] | outcome [4] | Potency [5] | Potency [6] | Potency [7] | Potency [8]

CCC(=O)Oc1ccc(/C(CC)=C(\CC)c2ccc(OC(=O)CC)cc2)cc1
inactive: Potency [1] | Potency [2] | Potency [3] | Potency [5] | Potency [6] | Potency [7]

C=CC(=O)NCOCC(C)C
inactive: Potency [1] | Potency [2] | Potency [3] | Potency [5] | Potency [6] | Potency [7]

CC(C)CCCCCOC(=O)CCCCC(=O)OCCCCCC(C)C
inactive: Potency [1] | Potency [2] | Potency [3] | Potency [5] | Potency [6] | Potency [7]

COCCOC(=O)C1=C(C)NC(C)=C(C(=O)OC/C=C/c2ccccc2)C1c1cccc([N+](=O)[O-])c1 (configuration not stated)
inactive: Potency [1] | Potency [2] | Potency [3] | outcome [4] | Potency [5] | Potency [6] | Potency [8]

CCCC1C(CC)=CC(CC)=CN1c1ccccc1 (configuration not stated)
active: Potency [3] 48.6 µM
inactive: Potency [1] | Potency [2] | Potency [5] | Potency [6] | Potency [7] | Potency [8]

CCC(C)=O
inactive: Potency [1] | Potency [2] | Potency [3] | Potency [5] | Potency [6] | Potency [7] | Potency [8]

CCCCCCOC(=O)CCCCCCCC(=O)OCCCCCC
inactive: Potency [1] | Potency [2] | Potency [3] | Potency [5] | Potency [6] | Potency [7] | Potency [8]

C(=C\c1ccccc1)/CN1CCN(C(c2ccccc2)c2ccccc2)CC1
inactive: Potency [1] | Potency [2] | Potency [3] | Potency [5] | Potency [6] | Potency [7] | Potency [8]

COCCOC
inactive: Potency [1] | Potency [2] | Potency [3] | Potency [5] | Potency [6] | Potency [7] | Potency [8]

C[C@@H]1C[C@H]2[C@@H]3CCC4=CC(=O)C=C[C@]4(C)[C@@]3(F)[C@@H](O)C[C@]2(C)[C@@]1(O)C(=O)CO
inactive: Potency [1] | Potency [2] | Potency [3] | Potency [5] | Potency [6] | Potency [7] | Potency [8]

CC1CC(O)CC(C)(C)C1 (configuration not stated)
inactive: Potency [1] | Potency [2] | Potency [3] | outcome [4] | Potency [5] | Potency [6] | Potency [7] | Potency [8]

C/C=C(\C)C(=O)OCCC(C)CCC=C(C)C (configuration not stated)
inactive: Potency [1] | Potency [2] | Potency [3] | Potency [5] | Potency [6] | Potency [7] | Potency [8]
